Measurements published in article PMC9911399, “Two distinct binding modes provide the RNA-binding protein RbFox with extraordinary sequence specificity”.
Positions count from the first letter of the chain named. Whole data set: some 16,000 sequences, median “ka relative to ugcaugu” near 0.096, cut for the highest 2% near 0.35. Many of the other results were omitted from the sample, so the highest values are more common in it than they were.

T1: RBFOX1 RRM RbFoxmut (Fox-RRM*) (Homo sapiens, UniProt Q9NWB1 109-208, R118D;E147R;N151S;E152T)
T1 sequence: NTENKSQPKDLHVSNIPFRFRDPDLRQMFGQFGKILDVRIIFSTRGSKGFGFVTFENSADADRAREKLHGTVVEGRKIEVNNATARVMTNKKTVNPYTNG

B1: ACGCACA (DNA:RNA)
RNA: GGGAGACCGGAAUUCAGAUUGUCCACGCACAUUAAAUCCCGUCGUAGCCACCA
DNA 1: CAATCTGAATTCCGGTCTCCC
DNA 2: TGGTGGCTACGACGGGATT
B2: GCCGUUU (DNA:RNA)
RNA: B1 RNA with A25G, G27C, C28G, A29U, C30U, A31U
DNA 1: CAATCTGAATTCCGGTCTCCC
DNA 2: TGGTGGCTACGACGGGATT
B3: UCGUGAC (DNA:RNA)
RNA: B1 RNA with A25U, C28U, A29G, C30A, A31C
DNA 1: CAATCTGAATTCCGGTCTCCC
DNA 2: TGGTGGCTACGACGGGATT
B4: UCACAUA (DNA:RNA)
RNA: B1 RNA with A25U, G27A, C30U
DNA 1: CAATCTGAATTCCGGTCTCCC
DNA 2: TGGTGGCTACGACGGGATT
B5: AUAUGCA (DNA:RNA)
RNA: B1 RNA with C26U, G27A, C28U, A29G
DNA 1: CAATCTGAATTCCGGTCTCCC
DNA 2: TGGTGGCTACGACGGGATT
B6: GGAUGCA (DNA:RNA)
RNA: B1 RNA with A25G, C26G, G27A, C28U, A29G
DNA 1: CAATCTGAATTCCGGTCTCCC
DNA 2: TGGTGGCTACGACGGGATT
B7: GUAUGCA (DNA:RNA)
RNA: B1 RNA with A25G, C26U, G27A, C28U, A29G
DNA 1: CAATCTGAATTCCGGTCTCCC
DNA 2: TGGTGGCTACGACGGGATT
B8: UCCCGUA (DNA:RNA)
RNA: B1 RNA with A25U, G27C, A29G, C30U
DNA 1: CAATCTGAATTCCGGTCTCCC
DNA 2: TGGTGGCTACGACGGGATT
B9: CCCUGAA (DNA:RNA)
RNA: B1 RNA with A25C, G27C, C28U, A29G, C30A
DNA 1: CAATCTGAATTCCGGTCTCCC
DNA 2: TGGTGGCTACGACGGGATT
B10: UGAAAUG (DNA:RNA)
RNA: B1 RNA with A25U, C26G, G27A, C28A, C30U, A31G
DNA 1: CAATCTGAATTCCGGTCTCCC
DNA 2: TGGTGGCTACGACGGGATT
B11: UGAAUGU (DNA:RNA)
RNA: GGGAGACCGGAAUUCAGAUUGUCCUGAAUGUUUAAAUCCCGUCGUAGCCACCA
DNA 1: CAATCTGAATTCCGGTCTCCC
DNA 2: TGGTGGCTACGACGGGATT
B12: CUGAAUC (DNA:RNA)
RNA: B1 RNA with A25C, C26U, C28A, C30U, A31C
DNA 1: CAATCTGAATTCCGGTCTCCC
DNA 2: TGGTGGCTACGACGGGATT
B13: CUGAAUG (DNA:RNA)
RNA: B1 RNA with A25C, C26U, C28A, C30U, A31G
DNA 1: CAATCTGAATTCCGGTCTCCC
DNA 2: TGGTGGCTACGACGGGATT
B14: UGAUUGU (DNA:RNA)
RNA: B11 RNA with A28U
DNA 1: CAATCTGAATTCCGGTCTCCC
DNA 2: TGGTGGCTACGACGGGATT
B15: CGGUUCC (DNA:RNA)
RNA: B1 RNA with A25C, C26G, C28U, A29U, A31C
DNA 1: CAATCTGAATTCCGGTCTCCC
DNA 2: TGGTGGCTACGACGGGATT
B16: UUUCGAG (DNA:RNA)
RNA: B1 RNA with A25U, C26U, G27U, A29G, C30A, A31G
DNA 1: CAATCTGAATTCCGGTCTCCC
DNA 2: TGGTGGCTACGACGGGATT
B17: AUUAUUA (DNA:RNA)
RNA: B1 RNA with C26U, G27U, C28A, A29U, C30U
DNA 1: CAATCTGAATTCCGGTCTCCC
DNA 2: TGGTGGCTACGACGGGATT
B18: UUUUUAA (DNA:RNA)
RNA: B11 RNA with G26U, A27U, A28U, G30A, U31A
DNA 1: CAATCTGAATTCCGGTCTCCC
DNA 2: TGGTGGCTACGACGGGATT
B19: ACUUAAG (DNA:RNA)
RNA: B1 RNA with G27U, C28U, C30A, A31G
DNA 1: CAATCTGAATTCCGGTCTCCC
DNA 2: TGGTGGCTACGACGGGATT
B20: CCAGAGG (DNA:RNA)
RNA: B1 RNA with A25C, G27A, C28G, C30G, A31G
DNA 1: CAATCTGAATTCCGGTCTCCC
DNA 2: TGGTGGCTACGACGGGATT
B21: UCGAGAA (DNA:RNA)
RNA: B1 RNA with A25U, C28A, A29G, C30A
DNA 1: CAATCTGAATTCCGGTCTCCC
DNA 2: TGGTGGCTACGACGGGATT
B22: UUUCGCU (DNA:RNA)
RNA: B1 RNA with A25U, C26U, G27U, A29G, A31U
DNA 1: CAATCTGAATTCCGGTCTCCC
DNA 2: TGGTGGCTACGACGGGATT
B23: UUGAACC (DNA:RNA)
RNA: B1 RNA with A25U, C26U, C28A, A31C
DNA 1: CAATCTGAATTCCGGTCTCCC
DNA 2: TGGTGGCTACGACGGGATT
B24: CGAACGU (DNA:RNA)
RNA: B11 RNA with U25C, U29C
DNA 1: CAATCTGAATTCCGGTCTCCC
DNA 2: TGGTGGCTACGACGGGATT
B25: CCGAACG (DNA:RNA)
RNA: B1 RNA with A25C, C28A, A31G
DNA 1: CAATCTGAATTCCGGTCTCCC
DNA 2: TGGTGGCTACGACGGGATT
B26: UUAAACG (DNA:RNA)
RNA: B11 RNA with G26U, U29A, G30C, U31G
DNA 1: CAATCTGAATTCCGGTCTCCC
DNA 2: TGGTGGCTACGACGGGATT
B27: UGGAACG (DNA:RNA)
RNA: B1 RNA with A25U, C26G, C28A, A31G
DNA 1: CAATCTGAATTCCGGTCTCCC
DNA 2: TGGTGGCTACGACGGGATT
B28: UGGACGU (DNA:RNA)
RNA: B11 RNA with A27G, U29C
DNA 1: CAATCTGAATTCCGGTCTCCC
DNA 2: TGGTGGCTACGACGGGATT
B29: UUGAACG (DNA:RNA)
RNA: B1 RNA with A25U, C26U, C28A, A31G
DNA 1: CAATCTGAATTCCGGTCTCCC
DNA 2: TGGTGGCTACGACGGGATT
B30: UGGACCG (DNA:RNA)
RNA: B11 RNA with A27G, U29C, G30C, U31G
DNA 1: CAATCTGAATTCCGGTCTCCC
DNA 2: TGGTGGCTACGACGGGATT
B31: GAACGUU (DNA:RNA)
RNA: B11 RNA with U25G, G26A, A28C, U29G, G30U
DNA 1: CAATCTGAATTCCGGTCTCCC
DNA 2: TGGTGGCTACGACGGGATT
B32: CGGAACG (DNA:RNA)
RNA: B1 RNA with A25C, C26G, C28A, A31G
DNA 1: CAATCTGAATTCCGGTCTCCC
DNA 2: TGGTGGCTACGACGGGATT
B33: GUUAACG (DNA:RNA)
RNA: B1 RNA with A25G, C26U, G27U, C28A, A31G
DNA 1: CAATCTGAATTCCGGTCTCCC
DNA 2: TGGTGGCTACGACGGGATT
B34: GGAACGU (DNA:RNA)
RNA: B11 RNA with U25G, U29C
DNA 1: CAATCTGAATTCCGGTCTCCC
DNA 2: TGGTGGCTACGACGGGATT

Molecular target: T1, RBFOX1 RRM RbFoxmut (Fox-RRM*)
Assay: EMSA; HiTS-Eq, 1 nM pool, 10 min; buffer printed only for the single-RNA assays: 10 mM Tris pH 7.5, 150 mM NaCl, 3.4 mM EDTA, 0.001% NP-40, 30 C
Details: tags: His6 N-terminal (pET28a); label: 5' 32P
In short: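 These values rest on relative association constants, computed from read-count changes of each RNA species versus the control reaction and normalised to the cognate motif. Reads came from free RNA recovered by 8% native PAGE after purified RbFox RRM (wild type or mutant) at increasing concentrations was equilibrated for 10 min in 50 µL with 1 nM of a 5′-radiolabelled pool with 7 randomized nucleotides and DNA-annealed flanks.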

| Binder | binding signal |
| --- | --- |
| B1 | 0.105 KA relative to UGCAUGU |
| B2 | 0.0818 KA relative to UGCAUGU |
| B3 | 0.0717 KA relative to UGCAUGU |
| B4 | 0.112 KA relative to UGCAUGU |
| B5 | 0.208 KA relative to UGCAUGU |
| B6 | 0.24 KA relative to UGCAUGU |
| B7 | 0.574 KA relative to UGCAUGU |
| B8 | 0.12 KA relative to UGCAUGU |
| B9 | 0.0778 KA relative to UGCAUGU |
| B10 | 0.158 KA relative to UGCAUGU |
| B11 | 0.75 KA relative to UGCAUGU |
| B12 | 0.315 KA relative to UGCAUGU |
| B13 | 0.915 KA relative to UGCAUGU |
| B14 | 0.308 KA relative to UGCAUGU |
| B15 | 0.104 KA relative to UGCAUGU |
| B16 | 0.107 KA relative to UGCAUGU |
| B17 | 0.154 KA relative to UGCAUGU |

| Binder | binding signal |
| --- | --- |
| B18 | 0.1 KA relative to UGCAUGU |
| B19 | 0.174 KA relative to UGCAUGU |
| B20 | 0.0884 KA relative to UGCAUGU |
| B21 | 0.116 KA relative to UGCAUGU |
| B22 | 0.0799 KA relative to UGCAUGU |
| B23 | 0.129 KA relative to UGCAUGU |
| B24 | 0.175 KA relative to UGCAUGU |
| B25 | 0.211 KA relative to UGCAUGU |
| B26 | 0.0812 KA relative to UGCAUGU |
| B27 | 0.84 KA relative to UGCAUGU |
| B28 | 0.147 KA relative to UGCAUGU |
| B29 | 0.39 KA relative to UGCAUGU |
| B30 | 0.238 KA relative to UGCAUGU |
| B31 | 0.199 KA relative to UGCAUGU |
| B32 | 0.53 KA relative to UGCAUGU |
| B33 | 0.111 KA relative to UGCAUGU |
| B34 | 0.415 KA relative to UGCAUGU |
